# Source: PubChem BioAssay AID743398 (Broad Institute, 2014)
# The campaign covered roughly 300,000 compounds. About 3,600 (1.2%) were called active. The sample holds actives, similar compounds and a random draw of the others, so the mix is not that of the screen. Values without a mark were called inactive. Cut-off read from the data, not from the text of the source: active = activation above about 30% (passing the limit was not always enough); inconclusive = no clear call, values can overlap the other calls.
# Experiment: activation of beta-catenin signaling reporter – cell-based, plate reader, single point, primary screen (AID 743398);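 note: 0% = neutral control wells and 100% = positive control wells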
# Settings: Wnt/beta-catenin reporter cell assay, activator, at 9.35 µM, stronger effect = higher value
row,SMILES,activation
1,Oc1c(CN2CCCC2)cc(COCc2ccccc2)c2cccnc12,2.52%
2,CCc1nc(SCC(=O)NNC(=O)c2ccc(C)cc2)c2ccccc2n1,-1.15%
3,Cc1cc(OC(=O)NCCc2ccc(F)cc2)ccc1F,2.45%
4,Cc1ccc(C(=O)NNC(=O)c2cccs2)cc1,6.9%
5,O=C(Nc1ccc(Cl)cn1)c1ccc2c(c1)OCCO2,24.2%
6,Cn1c(Cn2nnc3ccccc32)nnc1SCC(=O)c1ccccc1F,85.8% (active)
7,CC1(C(=O)Nc2cccnc2)Cc2c(-c3ccccc3)ccnc2O1 (stereo not given),-1.45%
8,O=C(NNc1ncnc2c1cnn2-c1ccccc1)c1ccco1,0.184%
9,COc1ccc(N=Nc2ccc(O)c(P(=O)(c3ccccc3)c3ccccc3)c2)cc1,1.19%
10,CCCc1cc(=O)n2[nH]c(C)c(-c3ccc(Cl)cc3)c2n1,-2.59%
11,Cc1cc(C)c(C#N)c(SCC(=O)Nc2ccccc2)n1,39.1% (active)
12,CC(=O)Nc1cccc(-c2cc(NC=O)c3ncc(-c4ccc(F)c(Cl)c4)n3c2)c1,-1.52%
13,COc1cccc(C(=O)Nc2ccc(N3CCN(C(=O)c4ccco4)CC3)cc2)c1,-1.7%
14,Cc1nonc1NC(=O)CSc1nc2ccccc2cc1C#N,24.4%
15,Cc1cccc(OCCC(=O)Nc2ccccc2C(N)=O)c1,1.98%
16,COC(=O)[C@]12CCCCC=C1N(Cc1ccccc1)C(=O)[C@H](CC(=O)NCc1ccc(C)o1)C2,-1.58%
17,Cc1ccc(-c2cn(S(=O)(=O)c3cccc([N+](=O)[O-])c3)nc2N)cc1,-0.55%
18,CCCCCn1nnnc1-c1nc2cc3ccccc3cc2[nH]c1=O,-1.88%
19,CC(C)CC1C(=O)N(Cc2cn(CC3CCCCC3)nn2)CCS(=O)(=O)N1Cc1ccc(-c2ccc(Cl)cc2)cc1 (stereo not given),-6.32%
20,Cc1ccc(C)c(CN2CCC(CNC(=O)C3CCCN(c4ncnc5c4nc4n5CCCCC4)C3)CC2)c1 (stereo not given),2.22%
21,CCn1c(C)cc(=O)cc1-c1ccc(Cl)cc1,2.88%
22,O=C(NC(=O)N1CCSCC1)c1c(Cl)cccc1Cl,31.3% (active)
23,Cc1cccc(Nc2nc(-c3ccccc3)cs2)n1,19.7%

row,SMILES,activation
1,CN(C(=O)COC(=O)c1cc(=O)[nH]c2ccccc12)C1CCCCC1,60.6% (active)
2,COc1cc(Cl)ccc1OCc1cc(C(=O)N2CC[C@@H]3CCCC[C@H]3C2)no1,18.3%
3,CCCCNc1cccc2c1S(=O)(=O)N[C@@H](C)CO2,-1.25%
4,O=C(Nc1ccccc1N1CCN(C(=O)c2ccccc2)CC1)c1ccc2c(c1)OCO2,1.55%
5,CN(C)C(=O)N1CCN(C(=O)[C@@H](Cc2ccccc2)NC(=O)[C@H]2O[C@@H](n3ccc(N)nc3=O)[C@H](O)[C@@H]2O)CC1,-0.987%
6,CC1CCN(C(=O)c2ncn3c2C(=O)N[C@@H](C)C3)CC1,-1.28%
7,O=C(CSC(=S)N1CCCCC1)c1c(F)cccc1F,58.4% (active)
8,COCc1cc(=O)[nH]c(-c2ccc(C(F)(F)F)cc2)n1,-1.39%
9,Cc1cc(=O)oc2c3c(cc(OCC(=O)NCC(O)c4ccccc4)c12)OC(C)(C)CC3 (stereo not given),-1.47%
10,Cc1ccc2c(N)c(C(=O)c3ccccc3)sc2n1,22.1%
11,COc1cc(C(O)c2nc3ccccc3n2C)cc(OC)c1OC (stereo not given),-0.72%
12,COc1cccc(CNC(=O)[C@H]2CCCN2C(=O)[C@H]2CCCN2C(=O)c2ccc(F)cc2)c1,-3.18%
13,CCc1ccc(C2=CC(=O)CC(C)(C)C2=O)cc1,-1.61%
14,COc1ccc(Cn2c(-c3ccc(Cl)cc3)c[n+]3ccccc23)cc1,68.9% (active)
15,Cc1csc(NC(=O)C2=COCCO2)n1,5.46%
16,Cc1ccc(S(=O)(=O)N2C[C@]3(O)C[C@@H]4C(=O)N(c5ccccc5)C(=O)[C@@H]4C[C@]3(OC(=O)NC3CC3)C2)cc1,-1.31%
17,O=C(Nc1ccc2ccccc2c1[N+](=O)[O-])c1ccccc1,55.8% (active)
18,CC1Cc2ccccc2N1CC(=O)Nc1ccc(S(N)(=O)=O)cc1 (stereo not given),39% (active)
19,COc1ccc(-c2ccc3c(n2)CCCN3S(=O)(=O)c2ccc(C)cc2)cc1,-3.98%
20,Cc1nc(NC(=O)C2CCCCC2)sc1C,37.5% (active)
21,O=c1oc2ccccc2cc1-c1csc(Nc2ccc(O)cc2)n1,48% (active)
22,CN(C)S(=O)(=O)c1cc(C(=O)Nc2ccn(C)n2)c(Cl)cc1Cl,1.22%
